Screens deposited in PubChem BioAssay by National Center for Advancing Translational Sciences (NCATS).
A selection: hits, their analogues and other compounds. The true share with any hit is near 11%.
NPR1 antag: blocks ANP-stimulated signaling of human Npr1 receptor | P16066 | HEK293 hNpr1 GloSensor cGMP, ANP-stimulated luminescence | Potency, µM (doses to about 46.3 µM), inactives show at the highest dose activity change, negative = inhibition, usual class: inhibitors | actives 1.6% (n = 76,000) | AID 1347048; calls by dose curve; note: nearly all actives have a fitted effect of over 60% in size
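Compound pre-incubated 30 min at room temperature on GloSensor-loaded HEK293 cells stably carrying hNpr1 and the pGS-40F cGMP biosensor. Stimulation uses hNppA at 0.1 nM final; luminescence is taken at baseline and 20 min post-agonist.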
HEK cytotox: kills HEK 293 cells; actives 6.6% (n = 94,000); Potency, µM (doses to about 115 µM), inactives show at the highest dose activity change, negative = cytotoxicity, most hits filed as inhibitors; HEK 293 viability, ATP luminescence (CellTiter-Glo), 48-72 h; note: nearly all actives have a fitted effect of over 60% in size
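Cytotoxicity was scored by loss of ATP-coupled luminescence (CellTiter-Glo) in HEK 293 cells. Compound treatment ran 48 or 72 hr at 37 degree Celsius, 5% CO2, 95% humidity.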
Luciferase inh: blocks purified firefly luciferase enzyme activity | purified P. pyralis luciferase, luminescence, biochemical | P08659 | actives 2.5% (n = 76,000) | Potency, µM (titrated, usually from 115 µM), hits mostly inhibitors; note: nearly all actives have a fitted effect of over 65% in size
Target sequence (P08659 whole entry, looked up): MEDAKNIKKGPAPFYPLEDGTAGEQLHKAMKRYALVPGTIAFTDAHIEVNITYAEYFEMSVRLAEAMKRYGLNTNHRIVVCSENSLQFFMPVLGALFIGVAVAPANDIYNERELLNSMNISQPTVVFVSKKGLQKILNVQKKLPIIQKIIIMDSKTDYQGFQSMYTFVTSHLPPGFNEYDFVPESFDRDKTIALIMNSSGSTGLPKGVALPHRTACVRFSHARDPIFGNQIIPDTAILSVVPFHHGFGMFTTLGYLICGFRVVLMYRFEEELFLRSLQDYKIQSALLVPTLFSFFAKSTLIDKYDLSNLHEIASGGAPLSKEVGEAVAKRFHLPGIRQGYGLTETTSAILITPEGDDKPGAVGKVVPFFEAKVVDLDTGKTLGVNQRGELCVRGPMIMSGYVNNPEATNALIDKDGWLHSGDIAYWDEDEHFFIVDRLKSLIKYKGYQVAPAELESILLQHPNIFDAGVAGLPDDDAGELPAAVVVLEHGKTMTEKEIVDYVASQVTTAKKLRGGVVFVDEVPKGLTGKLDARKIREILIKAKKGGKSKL
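Luminescence read by CCD imaging after purified firefly luciferase (10nM final) was added to substrate buffer holding 10uM D-luciferin and 10uM ATP, pH 7.5, pre-dosed with compound.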
NIH3T3 tox: kills NIH 3T3 cells | NIH 3T3 viability, CellTiter-Glo ATP luminescence, 48-72 h | Potency, µM (top dose mostly 96.7 µM), for the others: at the highest dose activity change, negative = cytotoxicity, most hits filed as inhibitors | actives 4.3% (n = 94,000) | AID 1345082; note: nearly all actives have a fitted effect of over 55% in size
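Cytotoxicity was measured by CellTiter-Glo ATP luminescence after 48 or 72 h compound exposure at 37 °C. Mouse NIH 3T3 fibroblasts were seeded at 400 cells/well and dosed by 23 nL pin transfer.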
An asterisk follows results filed as active; i = inactive; ? = inconclusive; . = not tested or not shown; [ ] = another dose, or the depositor's remark. Unless noted, calls come from the whole dose curve; as a rule, active = well fitted curve in the direction sought with a large enough effect; inconclusive = small, poorly fitted or top-dose-only effect, or another doubt; inactive = no such curve, though single readings can be large; an effect the other way counts as inactive or inconclusive. % is set by controls: 0 for no effect and ±100 for the full control effect; potency is the fitted concentration of half-maximal effect.

SMILES	NPR1 antag	HEK cytotox	Luciferase inh	NIH3T3 tox
Cn1ccnc1CN1C(=O)CO[C@H](c2ccc(NC(=O)CCc3ccccc3)cc2)[C@H]1CO	0.7%	-30.7%	i	-23.2%
CC1Oc2ccc(NS(=O)(=O)c3ccc(F)cc3)cc2CN(Cc2ccc(F)cc2)C1=O (stereo not drawn)	-22.9%	44.7µM*	i	?
O=C(NCc1cccc(F)c1)C1CCCN(Cc2cccc(-c3cccs3)c2)C1 (stereo not drawn)	.	?	.	39.8µM*
O=C(NCc1ccccc1)C1CCCN(Cc2cccc(-c3cccs3)c2)C1 (stereo not drawn)	.	?	.	31.6µM*
CNC(=O)c1cc(C2CC2)nc2onc(C3CCN(C(=O)c4ccccc4Cl)C3)c12 (stereo not drawn)	.	-28.8%	.	-20.4%
O=c1cc(-c2ccncc2)oc2c(-c3ccccc3F)nccc12	12.4%[70.6 µM]	?	i	?
CC(=O)NC1(C)CN(Cc2ccc(-c3cccc(F)c3)nc2)C1	4.5%[70.6 µM]	?	?	-18.9%[138 µM]
O=C(NCCN1CCOCC1)C1CCCN(c2ccnc3ccnn23)C1 (stereo not drawn)	.	-12.2%	.	-21.2%
Cn1nc(C2CCCN(C(=O)c3ccco3)C2)n(C2CCCC2)c1=O (stereo not drawn)	.	i	.	?
CC1=C[C@@H](CNCc2ccccc2F)[C@H](C(C)C)C[C@H]1Cc1nc2c(C)cccc2[nH]1	?	25.1µM*	i	28.2µM*
Cc1cccc(O[C@H]2COCCN(c3nc4ccccc4s3)C2)n1	-16.4%[70.6 µM]	100µM*	50.1µM*	?
COCCCNC(=O)[C@@H]1Cc2cn(Cc3cc(C)on3)c3cccc(c23)[C@H](CC(C)C)N1	7.6%	35.5µM*	i	?
O=C1Nc2ccc(-c3cccc(C(F)(F)F)c3)cc2C(=O)N2CCN(C(=O)c3ccccc3)C[C@H]12	?	20µM*	?	?
Cc1ccc(CC2CCOC3(CCN(C(=O)c4cccc(C#N)c4)CC3)C2)cc1 (stereo not drawn)	?	50.1µM*	i	?
O=Cc1cccc(-c2cncc(C(=O)O)c2)c1	.	-0.2%[172 µM]	.	0.3%[138 µM]
COc1cccc(-c2ccc(C(=O)NCCNC(=O)Nc3ccc(Cl)cc3)cc2)c1	.	?	.	-15.7%
O=C(c1ccccc1)N1CCCC(C(=O)N2CCC(c3nc4ccncc4[nH]3)CC2)C1 (stereo not drawn)	.	-7.2%	.	-23.9%
Cc1ccncc1-c1c(C)nn2c1N(Cc1ccc(C(=O)O)cc1)CCC2	-12.1%[70.6 µM]	?	i	?
Cc1nn(-c2ccccc2)c2c1C(C1CC1)N(CC1CN(C(=O)Nc3ccccc3)C1)C2=O (stereo not drawn)	.	?	.	-38.4%
CC(=O)NC1(C)CCN(Cc2cnc(-c3ccccc3OCc3ccccc3)s2)CC1	-1.1%[70.6 µM]	?	i	?
Cc1ccccc1C(=O)N1CCC(N2C(=O)c3c(c(C)nn3-c3ccccc3)C2C2CC2)C1 (stereo not drawn)	.	28.2µM*	.	?
CCOc1c(CN(C)C(=O)C(c2ccc(F)cc2)N(C)C)cccc1OC (stereo not drawn)	-11.6%	-30.6%	i	-28.5%
COc1ccc(-c2ccc3ncc(Nc4ccncc4)n3n2)cc1OC	1.3%[70.6 µM]	79.4µM*	i	35.5µM*
COc1ccc(-c2cnc3[nH]cc(CC(=O)NCc4cnccn4)c3c2)cc1	1.1%[70.6 µM]	?	?	31.6µM*
Cn1nc(C2CCCN2)c2c(C(=O)NCC(F)(F)F)cc(C3CC3)nc21 (stereo not drawn)	.	0.0%	.	i
SMILES	NPR1 antag	HEK cytotox	Luciferase inh	NIH3T3 tox
O=C1Cc2c(-c3ccccc3Cl)n[nH]c2CN1CC1CCOCC1	-0.3%[70.6 µM]	-8.8%[172 µM]	i	89.1µM*
Cc1noc(-c2ccccc2Cl)c1C(=O)NCCCc1ccccc1	-0.1%	44.7µM*	i	?
CCn1ccc(C(=O)N2CCC3(CC2)CN(C2CCC2)CC3CO)n1 (stereo not drawn)	.	?	.	-6.4%
O=C(NCCc1cccnc1)c1ccc(-c2nnc3ccc(NC(=O)C4CCC4)cn23)cc1	-1.0%	?	i	35.5µM*
C[S+](=O)([O-])N1CC2(CCN(Cc3c[nH]c4ccccc34)CC2)Cc2ccccc21	.	44.7µM*	.	25.1µM*
O=C(c1ccccc1)N1Cc2ccccc2CC2(CCN(Cc3ccccn3)C2)C1 (stereo not drawn)	.	-64.0%	.	-43.4%
COCCCNC(=O)N1CCC(F)(c2nc(CC(C)C)no2)CC1	.	-23.6%	.	-32.0%
CC1=C[C@@H](CNC(=O)C2CC2)[C@H](C(C)C)C[C@H]1Cc1nnc(-c2cncn2C)o1	4.6%[70.6 µM]	?	i	?
O=c1c2c(n(Cc3cccnc3)n1CCc1ccccc1)CN(Cc1ccc3c(c1)CCO3)CC2	-6.2%	-29.5%	i	?
CC(C)Oc1ccc(C(=O)N2Cc3cnn(Cc4ccc(F)cc4)c3C2)cc1	?	?	i	?
COc1ccccc1CNC[C@@H]1C=C(C)[C@H](Cc2nc3c(C)cccc3[nH]2)C[C@H]1C(C)C	?	?	i	25.1µM*
CCCNC(=O)c1cccc2c1CCN2S(=O)(=O)c1ccc(OC)cc1	?	?	i	-21.5%
CN1c2cc(C(=O)Nc3ccc(Br)cc3)ccc2C(=O)N2CCCCC21 (stereo not drawn)	-2.9%	?	31.6µM*	?
CCOC(=O)C1(Cc2ccc(OC)cc2)CCNCC1	7.1%	i	i	0.8%
Cc1noc2c(-c3cccnc3)cc(-c3cccc(C(F)(F)F)c3)nc12	-17.1%[70.6 µM]	?	i	?
O=C(c1ccc(C(F)(F)F)cc1)N1CCC2(CC1)CNc1ccccc1[S+](=O)([O-])N2	-4.0%	50.1µM*	i	-11.9%
Cc1cccc(-c2nocc2CCC(=O)O)c1	-0.5%	-2.3%	?	-7.7%
COc1cccc(C(=O)NC2CCN(c3nccc(Nc4ccc(C)cc4)n3)CC2)c1	.	?	.	39.8µM*
O=C1Nc2ccccc2CN(CC2CCCC2)C12CCNC2 (stereo not drawn)	.	-28.9%	.	?
COc1cccc(C(=O)NC2CCCN(Cc3cccc(-c4ccc(C)c(Cl)c4)c3)C2)c1 (stereo not drawn)	.	-31.6%	.	-26.6%
CN(C)C(=O)c1cc(-c2ccc(Cl)cc2)cn1C	-0.3%	?	?	-24.7%
CN(C)c1ccc(CN2Cc3[nH]cnc3C[C@H]2c2nc(-c3ccccc3)no2)cc1	-3.6%[70.6 µM]	?	39.8µM*	?
O=C(Nc1ccc2c(c1)CN(Cc1ccc(Cl)cc1)C(=O)CO2)c1ccc(F)cc1F	-26.6%	79.4µM*	i	?
COc1ccc(CN2CCC3(C2)C(=O)N(c2ccccc2)c2ccccc23)cc1 (stereo not drawn)	.	50.1µM*	.	?
Cc1ccc(Nc2ccnc(N3CCCC(C(=O)N4CCN(c5ncccn5)CC4)C3)n2)cc1 (stereo not drawn)	.	20µM*	.	?
OC[C@@H]1CNC[C@H]1C1CCN(Cc2ccc(OC(F)(F)F)cc2)CC1	-1.8%	39.8µM*	i	?
O=[S+]([O-])(Nc1cccnc1)c1ccc2c(c1)OCCN(Cc1ccccc1)C2	?	?	i	?
Cc1nn2c(c1-c1ccccc1OCc1ccccc1)N(Cc1ccccc1O)CCC2	?	?	i	?
